Data on 69 sequences can be found in PubChem BioAssay AID1347426 (Functional Genomics Laboratory (NCATS/FGL), 2020).

Screen size: about 31,000 sequences; about 1,400 (4.5%) were called active. This excerpt belongs to a sample that is enriched for actives. Values without a mark were called inactive.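 How the source made its calls: active means median seed-adjusted z-score above 1 or below -1; inactive means the rest.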

A short description of the experiment: Novel Modifiers of Survival Motor Neuron (SMN) Protein: Gene Identification via Genome-wide siRNA Screen. The following applies: HEK293T SMN2-luciferase reporter, siRNA knockdown, 72 h; actives lie on both sides. An excerpt:
Spinal muscular atrophy (SMA) is the most common neuromuscular autosomal recessive disorder and one of the leading genetic causes of infant death. SMA results from mutations inducing loss of function or deletion in the survival of motor neuron-1 gene (SMN1), leading to deficiency of the survival motor neuron (SMN) protein. Although a second nearly identical gene, SMN2, is retained in humans, its expression primarily produces an aberrantly spliced isoform that is largely unstable and quickly degraded. We performed a genome-wide RNAi screen using a cell-based reporter assay to identify genes and pathways that modulate SMN protein stability. The screen identified over 200 genes that led to the greatest increase or decrease in luciferase expression.
Using HEK293T cells stably expressing a luciferase reporter that combines the promoter and splicing based cassettes in tandem with the major portion of the native SMN2 cDNA with luciferase, we performed a genome-wide RNAi screen to identify modulators of SMN protein levels. Luciferase is expressed when full-length SMN protein is generated with luminescence signal proportional to SMN protein levels. Our luciferase-based reporter assay was used to screen Ambion Silencer Select Human Druggable Genome siRNA library (10418 genes, 3 unique siRNAs per gene) using lipid-based reverse transfection.
Briefly, 1 pmol of each siRNA was spotted to a well of a 384-well plate (Corning, Corning, NY) and 20 microL of serum-free DMEM containing […] of Lipofectamine RNAiMax (Life Technologies, Carlsbad, CA) was then added to each well. Transfected cells were maintained at 37 degrees C in 5% CO2 for 72 hours, 20 microL of ONE-Glo Reagent (Promega) was added to wells for luciferase quantification. Raw luminescence reads were normalized to Ambion(R) Silencer(R) Negative Control #2 siRNA, then log10 transformed. A robust statistical measure of median absolute deviation (MAD) to standardize siRNA activities from each screen. Common Seed Analysis was used to help prioritize clean hits as opposed to those appearing to arise from seed based off-target effects. Candidate modulators were defined as the genes having a MAD score greater than 1.0 or less than -1.0.
For CUCUGAGUAUGUGACCGAATT against XPNPEP1, the median seed-adjusted z-score was -1.5 (active).

As for CGUGGGAUAUGUUGACGGATT against BTNL3, the median seed-adjusted z-score was 0.

As to GCGGAACACGAAGAAGUAATT against TMPRSS11E, the median seed-adjusted z-score is 0.0512.

Regarding CACCUGUUCGUGUCCUUCATT against SCTR, the median seed-adjusted z-score was -0.352.

Consider GGUUGCGGCUCAGAACAAATT against OAS3, for which the median seed-adjusted z-score was 0.147.

Turning to CUACCAGCCCUACACCAUUTT against CCL1, the median seed-adjusted z-score was 0.537.

Take CUGUUGGUAUUGUCCACAATT against MAL: the median seed-adjusted z-score was 0.0733.

Regarding CAAUCAUGUCGAGAAAUAATT against TGIF2LX, the median seed-adjusted z-score is -0.568.

For the sequence GGACAAGGGAUUAAUAGUATT against ARID1A, the median seed-adjusted z-score is -1.14 (active).

Turning to CAAUCCUCAUGCUAAACCATT against SGK1, the median seed-adjusted z-score is -0.659.

For the sequence AGCCUAUGAUUUUCCUGAATT against PTF1A, the median seed-adjusted z-score is 0.482.

CGGGUAUUGUGGGACUGAATT against USP39: the median seed-adjusted z-score is 0.821.

Take GCCUAUUAUGGACAACAAUTT against IKZF2: the median seed-adjusted z-score was 0.514.

Turning to GGCUAUUAUUGACAUGGUUTT against PDE8B, the median seed-adjusted z-score was 0.217.

For CACUAUUCCCAGAUCUUUATT against SMAD5, the median seed-adjusted z-score is -0.701.

GCAAGUGAAUAUGCGGAUATT against SNRPE: the median seed-adjusted z-score is -2.77 (active).

For the sequence AGAUUACGUUGAAGAACGATT against GNGT1, the median seed-adjusted z-score was -0.0382.

Take UAAUCAAUCUGGAAUGUUUTT against BMP8B: the median seed-adjusted z-score is 0.

Consider ACAUCCGAGUUUAUCCUGATT against SFRS9, for which the median seed-adjusted z-score is -0.144.

For the sequence GACUUGAGCUAAAUGGUCATT against SIAH1, the median seed-adjusted z-score was 1.5 (active).

For the sequence CCACCAUAGGAUAUGGUUATT against KCNJ16, the median seed-adjusted z-score is -0.705.

As to GAUGAACCCUGGAACUUCATT against ZNF354B, the median seed-adjusted z-score is 0.393.

Take GGGCCGUGCUGAUUGAGAATT against GPX2: the median seed-adjusted z-score was -0.21.

With CAGGCACAGUUGCCGAUUATT against CD247, the median seed-adjusted z-score was -0.522.

Regarding GCCCGACUCUCUAAUGGAATT against PRKD3, the median seed-adjusted z-score is -0.906.

For GUGUAUCUAUGGAAGAGCATT against PSMD4, the median seed-adjusted z-score is 1.46 (active).

Turning to GCUUUAACGUGUCUGUGCATT against SLC25A5, the median seed-adjusted z-score is -0.0501.

With GUACAAGAGAUAAUGCAAATT against TFPI, the median seed-adjusted z-score was -0.0076.

Take GCAGCGUAGUUUUUGCGGATT against DOCK2: the median seed-adjusted z-score is 0.151.

GUACCUAAGUUGGAGCUGATT against TRPT1: the median seed-adjusted z-score was -0.671.

For GGGUCGACCUAUUUCCGAATT against DYSF, the median seed-adjusted z-score is -0.23.

On to CAAUCCAACUAGUAGUUCATT against SP4, for which the median seed-adjusted z-score was -0.088.

In the case of CCAUCGGAAUCUUGACGAATT against MX1, the median seed-adjusted z-score is -1.49 (active).

In the case of GCAUCUGUGAGGAUAUUGATT against FBN3, the median seed-adjusted z-score is 0.264.

As for UCUUAGAUGUCAAGCUGAATT against RNF7, the median seed-adjusted z-score is -1.18 (active).

As for GGAAGGUUGCUAUAGUGGATT against SSX2IP, the median seed-adjusted z-score was -0.0799.

Turning to GGAAGAACGUGUAACCGAATT against RDX, the median seed-adjusted z-score is 0.123.

Take GCAGAAAACUCACCCGAGATT against PCDHB7: the median seed-adjusted z-score was 0.365.

Turning to GCAAUGAACUCAACAGCUATT against ANGPTL7, the median seed-adjusted z-score is 0.

For the sequence CAGAGUCUUUCAUUCGAAUTT against SPATA5, the median seed-adjusted z-score is -1.04 (active).

For the sequence CAAAUUUCCUGUUAAUCGATT against APPL1, the median seed-adjusted z-score is 0.

With CGAGCCCAAGGAACAUGAATT against NKX2-3, the median seed-adjusted z-score is -0.2.

With GGUAUACACUGAAUAUCCUTT against LCP1, the median seed-adjusted z-score is -0.386.

On to CAACCACCCUCACAUCAUUTT against NUAK2, for which the median seed-adjusted z-score was -0.0601.

With GGAGCCUUGUUGAUCCUUATT against FRAP1, the median seed-adjusted z-score is -1.02 (active).

Take GGAUGAGAAGAGACGUAGATT against DNMT1: the median seed-adjusted z-score was 0.185.

For the sequence GGACCGGAGCAGUAUAGAATT against TRIM37, the median seed-adjusted z-score was -0.108.

For the sequence CCAGCUCUUCCAUACAAUATT against RAB9A, the median seed-adjusted z-score was 0.247.

For the sequence GAAUUAAAGAUUUGGUUGATT against EFCAB1, the median seed-adjusted z-score is -0.719.

GAACUUCACUUAGGACAUUTT against ATP6V1G1: the median seed-adjusted z-score is 0.311.

Consider AGACCAUCGCAGAGACAGATT against SLC31A2, for which the median seed-adjusted z-score is 0.401.

For the sequence CGAUGACUCAGAAAAGCGATT against ARHGEF10, the median seed-adjusted z-score is 0.22.

On to GGUUUUAACUGGAACUGGATT against HIF1AN, for which the median seed-adjusted z-score is -0.0315.

Consider GAGUUCGUCGAAUCCCAAATT against SETMAR, for which the median seed-adjusted z-score was 0.191.

GCCCUUACAGGGUAUCAAATT against DDX46: the median seed-adjusted z-score was -1.24 (active).

Turning to GGCUCAAGUUCAACGAGUUTT against ARL4C, the median seed-adjusted z-score is -0.61.

For CUCUCUUAGUGUCCUUAGATT against PCDHGC4, the median seed-adjusted z-score is 0.301.

For GCAAUUAACAAUUAUCGAUTT against RNASE3, the median seed-adjusted z-score was 0.588.

GGAAAGUUAUCAGGAUGCATT against SAG: the median seed-adjusted z-score was 0.

GCAAUGUGGUCAAGACGGATT against INHBE: the median seed-adjusted z-score was 0.172.

As for GCAAGAUUAGACAUACUGATT against PSMC6, the median seed-adjusted z-score was -0.578.

For the sequence GGAGCUACUGAGAACAUAATT against HOXD4, the median seed-adjusted z-score is 0.566.

On to GAAACAAAGUCUUAAUAUUTT against ATP1A4, for which the median seed-adjusted z-score is 0.116.

Regarding CAGUGUAUCUGAACCUAUUTT against EFTUD1, the median seed-adjusted z-score was -1.39 (active).

Regarding GCUCGAUCCCUGCAGAUUATT against LCOR, the median seed-adjusted z-score was -0.0435.

As to CUAGUGAUCUUUUAGAGUUTT against CSGALNACT2, the median seed-adjusted z-score is 0.236.

Consider GCCUUCACGUCUGAACAUATT against GAD2, for which the median seed-adjusted z-score was 0.0588.

On to CAACGGAAGUGCUACUACUTT against FCER2, for which the median seed-adjusted z-score was -1.75 (active).

Regarding GAAACUUCCUAAGUCGAAATT against FAM57A, the median seed-adjusted z-score is 0.0434.
